High-throughput results (PubChem BioAssay)
HADH2 inhib = qHTS Assay for Inhibitors of HADH2 (Hydroxyacyl-Coenzyme A Dehydrogenase, Type II) | 3-hydroxyacyl-CoA dehydrogenase type-2 (Homo sapiens), Q99714 | recombinant HADH2, NADH fluorescence, beta-hydroxybutyryl-CoA | Potency, µM (doses to about 57.1 µM), without a hit: at the top dose activity change, negative = inhibition, usual class: inhibitors | actives 3.4% (n = 73,000); also: potency is read from the fitted curve at half-maximal effect; % is scaled to controls: 0 for no effect and ±100 for the full control effect; nearly all actives have a fitted effect of over 60% in size
Target sequence (Q99714 whole entry, looked up, one chain of several): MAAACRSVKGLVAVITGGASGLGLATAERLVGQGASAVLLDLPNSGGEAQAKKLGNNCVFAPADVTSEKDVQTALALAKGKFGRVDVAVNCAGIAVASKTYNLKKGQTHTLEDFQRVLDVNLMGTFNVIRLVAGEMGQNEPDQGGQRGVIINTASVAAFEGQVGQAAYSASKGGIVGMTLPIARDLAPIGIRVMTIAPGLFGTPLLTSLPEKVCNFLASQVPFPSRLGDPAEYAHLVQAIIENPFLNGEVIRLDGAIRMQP
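20 nM HADH2 + cpd, 15 min RT; add 1 mM NAD+/90 uM beta-hydroxybutyryl-CoA; kinetic fluorescence 360/450 nm, 4 min. Tris-HCl pH 9.0, 0.01% Tween-20.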
PK Bst = Pyruvate Kinase. purified pyruvate kinase, luminescence ATP production; ribose 5-phosphate activator present at AC10. Potency, µM. actives 1.2% (n = 51,000). AID 361, 2006; in the data active = potency below about 11 µM; inconclusive = mostly about 12 µM to 25 µM;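 the screen sought inhibitors and activators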;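 also: potency is read from the fitted curve at half-maximal effect; scaled between full activation by ribose 5 phosphate and full inhibition by luteolin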
HSD17B inh = qHTS Assay for Inhibitors of HSD17B4, hydroxysteroid (17-beta) dehydrogenase 4; recombinant HSD17B10, NADH fluorescence kinetic; Potency, µM (doses to about 57.1 µM), for inactives: at the highest dose activity change, negative = inhibition, hits mostly inhibitors; actives 7.6% (n = 75,000); AID 893, 2007;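 also: the protocol describes HADH2 (HSD17B10) and not the HSD17B4 of the title; potency is read from the fitted curve at half-maximal effect; % is scaled to controls: 0 for no effect and ±100 for the full control effect; nearly all actives have a fitted effect of over 70% in size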
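20 nM HADH2, pH 9.0 Tris/Tween; cpd preinc 15 min RT; start w/ 1 mM NAD+ + 90 uM b-hydroxybutyryl-CoA; kinetic fluor ex360/em450 q30s x 4 min; delta last-first.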
4-MU autofl = qHTS Assay for Spectroscopic Profiling in 4-MU Spectral Region. AID 589, 2007. actives 11% (n = 59,000). max dye-equivalent concentration, M. compound autofluorescence, 340/450 nm, 4-MU equivalents; active compounds read high; in the data active = max dye-equivalent concentration above about 10 nM; inconclusive = mostly about 1.1 nM to 9.6 nM
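Compounds in 100 mM Tris, pH 8.0, incubated 15 min at room temperature, then fluorescence read at 340 nm excitation/450 nm emission. Signal converted to 4-MU dye-equivalent concentration using an on-plate six-point 4-MU standard curve.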
AID923 = qHTS Assay for Allosteric/Competitive Inhibitors of Caspase-1: Spectroscopic Profiling in AFC Spectral Region | compound fluorescence, AFC spectral region (405/520 nm) | Potency, µM (doses to about 57.5 µM), inactives show at the top dose fluorescence increase, usual class: activators | actives 1.1% (n = 75,000); also: potency is read from the fitted curve at half-maximal effect; 0% is about no effect
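Compound autofluorescence profiled at 405 nm ex/520 nm em during kinetic caspase 1 run (50 nM enzyme, 5 uM Ac-WEHD-AFC, HEPES pH 7.5, 10 mM DTT). Titration up to 57 uM; baseline from regression intercept, normalized to AFC standard curve.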
A350 autofl = qHTS Assay for Spectroscopic Profiling in A350 Spectral Region. Compound autofluorescence, 340/450 nm, Alexa 350 dye-equivalents; active compounds read high. max dye-equivalent concentration, M. actives 11% (n = 59,000). AID 590, 2007; in the data active = max dye-equivalent concentration above about 10 nM; inconclusive = mostly about 1.1 nM to 9.6 nM
* = called active by the depositor; ! = not confirmed by another sample; [ ] = another dose, or the depositor's remark. This is a sample that favours compounds with a hit; in the whole collection about 13% have one here. Unless noted, calls follow the shape of the dose curve; as a rule, active = well fitted curve in the direction sought with a large enough effect; inconclusive = small, poorly fitted or top-dose-only effect, or another doubt; inactive = no such curve, though single readings can be large; an effect the other way counts as inactive or inconclusive.

How did c1ccc(-c2nc3cc(Cc4ccc5oc(-c6ccccn6)nc5c4)ccc3o2)nc1 do in these assays?
HADH2 inhib: 7%; PK Bst: >57; HSD17B inh: inconclusive; 4-MU autofl: inactive; AID923: -1%; A350 autofl: inactive

How did CCN(CC)CCn1c(-c2ccccc2)nc2c(NC3CCCCC3)nc(C)nc21 do in these assays?
HADH2 inhib: inconclusive; HSD17B inh: 25µM*; AID923: -1%

Results for Cn1cnnc1SCC(=O)c1cc2ccccc2oc1=O ?
HADH2 inhib: inconclusive; PK Bst: >57; HSD17B inh: 20µM*; 4-MU autofl: inconclusive; AID923: 7%; A350 autofl: inconclusive

What do the screens show for `Cc1ccc2c(c1C)NC(C(=O)O)C1CC=CC21` (stereo not given)?
HADH2 inhib: 10µM*; PK Bst: >57; HSD17B inh: 10µM*; 4-MU autofl: inconclusive; AID923: 2%; A350 autofl: inconclusive

Results for C=CCN=C(NC#N)SCc1ccccc1Cl ?
HADH2 inhib: 4%; PK Bst: inactive; HSD17B inh: -4%; 4-MU autofl: inactive; AID923: -2%; A350 autofl: inactive

How did c1ccc(C2Nc3ccccc3-c3nc4ccccc4n32)nc1 (stereo not given) do in these assays?
PK Bst: inconclusive; 4-MU autofl: 2.1e-06M*; A350 autofl: 2.4e-06M*

How did Cc1ccc(S(=O)(=O)N2CCN(C(=O)CSc3nc4ccccc4c(=O)[nH]3)CC2)c(C)c1 do in these assays?
HADH2 inhib: -2%; PK Bst: >57; HSD17B inh: 0%; 4-MU autofl: inactive; AID923: -1%; A350 autofl: inactive

What do the screens show for `CCC(=O)Nc1ccc2c(c1)C(=O)N(C1CCCCC1)C2=O`?
HADH2 inhib: inconclusive; PK Bst: >57; HSD17B inh: 25µM*; 4-MU autofl: 2.1e-07M*; AID923: -1%; A350 autofl: 2.4e-07M*

Results for CCCCCNC(=O)CCn1c(=O)oc2ccccc21 ?
HADH2 inhib: 1%; PK Bst: >57; HSD17B inh: 8%; 4-MU autofl: inactive; AID923: 0%; A350 autofl: inactive

How did COC(=O)Nc1c(-c2ccccc2)nc2ccc(C)cn12 do in these assays?
HADH2 inhib: 32µM*; PK Bst: >57; HSD17B inh: 25µM*; 4-MU autofl: inconclusive; AID923: 0%; A350 autofl: inconclusive

Results for CN(C)CCC(c1ccccc1)c1ccccn1 (stereo not given) ?
HADH2 inhib: -6%; HSD17B inh: 9%; AID923: 1%

What do the screens show for `C#CC(C)OC(=O)C(C)NC(=O)c1ccccc1` (stereo not given)?
HSD17B inh: -6%; AID923: 0%

What do the screens show for `Cc1cc(C(=O)CSc2nnc(-c3ccco3)o2)c(C)n1Cc1ccco1`?
HADH2 inhib: 3%; PK Bst: >57; HSD17B inh: 16µM*; 4-MU autofl: inactive; AID923: 7%; A350 autofl: inactive

Results for Cn1cccc1C(=O)N1CCC2(CCN(C(=O)Nc3ccccc3)CC2)CC1 ?
HADH2 inhib: 0%; HSD17B inh: 0%; 4-MU autofl: inactive; AID923: 1%; A350 autofl: inactive

Results for COc1ccc2[nH]c(C(=O)c3ccccc3)cc2c1 ?
HADH2 inhib: -5%; HSD17B inh: 5%; AID923: 1%

Results for Cc1nn(Cc2ccc(Cl)c(Cl)c2)c(C)c1NC(=O)c1cc(-c2ccc3c(c2)OCO3)on1 ?
HADH2 inhib: -7%; PK Bst: >57; HSD17B inh: -8%; 4-MU autofl: inconclusive; AID923: 2%; A350 autofl: inconclusive

What do the screens show for `COc1ccc(-c2nc(C#N)c(NCC3CCCO3)o2)cc1` (stereo not given)?
HADH2 inhib: 32µM*; HSD17B inh: 25µM*; 4-MU autofl: inconclusive; AID923: -1%; A350 autofl: 1.2e-08M*

How did COc1ccc(-n2nnnc2SCC(=O)Nc2cccc(C)n2)cc1OC do in these assays?
HADH2 inhib: 1%; PK Bst: >57; HSD17B inh: 0%; 4-MU autofl: inactive; AID923: 0%; A350 autofl: inactive

What do the screens show for `C[C@@H]1O[C@@H](OC[C@@H]2O[C@@H](Oc3c(-c4ccc(O)c(O)c4)oc4cc(O)cc(O)c4c3=O)[C@H](O)[C@H](O)[C@@H]2O)[C@H](O)[C@H](O)[C@@H]1O`?
HADH2 inhib: 32µM*; 4-MU autofl: inactive; A350 autofl: inactive

What do the screens show for `CN1CCN(Cc2c(O)ccc3occ(C(=O)c4ccccc4)c23)CC1`?
HADH2 inhib: -3%; HSD17B inh: -3%; AID923: 1%

What do the screens show for `CCOC(=O)c1c(C)n(C)c2ccc(OC(=O)c3ccoc3)cc12`?
HADH2 inhib: -4%; PK Bst: inactive; HSD17B inh: -8%; 4-MU autofl: inactive; AID923: 0%; A350 autofl: inconclusive

How did COC(=O)c1ccccc1NC(=O)CN(C)S(=O)(=O)c1cc(C)ccc1OC do in these assays?
HADH2 inhib: -1%; PK Bst: >57; HSD17B inh: 25µM*; 4-MU autofl: inactive; AID923: -2%; A350 autofl: inactive

Results for CSc1ccc2c(c1)C(N1CCN(C)CC1)Cc1ccccc1S2 (stereo not given) ?
HSD17B inh: 1%; AID923: -1%

How did CCOc1ccc(-c2cc(C(=O)NCCCN3CCN(CC)CC3)c3ccccc3n2)cc1 do in these assays?
HADH2 inhib: -140%; PK Bst: 10*; HSD17B inh: 32µM*; 4-MU autofl: 2.2e-07M*; AID923: 1%; A350 autofl: 2.9e-07M*

Results for Clc1ccc2oc(-c3ccccc3)nc2c1 ?
HADH2 inhib: -9%; HSD17B inh: -18%; AID923: 0%

How did CCOc1cccc(-c2cc(C(=O)N/N=C/c3cccc(OC)c3O)[nH]n2)c1 do in these assays?
HADH2 inhib: 12%; HSD17B inh: 0%; AID923: 1%

How did CCCn1c(C)nc2c(NC(C)CN(C)C)nc(C)nc21 (stereo not given) do in these assays?
HADH2 inhib: -2%; HSD17B inh: 10%; AID923: -1%

What do the screens show for `COc1c2ccccc2nc2occc12`?
HSD17B inh: 1%; AID923: -3%

How did COc1ccc(-c2cc(C(=O)Nc3cc(C)n(Cc4ccc(Cl)cc4)n3)no2)cc1OC do in these assays?
HADH2 inhib: 135%; PK Bst: >57; HSD17B inh: 20µM*; 4-MU autofl: inactive; AID923: -1%; A350 autofl: inactive

What do the screens show for `CCC1CC2(C)NC(=O)c3c(sc4c3CC(C)(C)OC4)N2C1=O` (stereo not given)?
PK Bst: >26; 4-MU autofl: inconclusive; A350 autofl: 1.1e-08M*
